Results reported in PubChem BioAssay (EPA / NIEHS).
The source made the active and inactive calls. How the source made its calls: active means hit-call score of the fitted dose curve at least 0.9, where 1 is the maximum; inactive means score below 0.9.

Columns and labels:
[1] = read-out: Interleukin-1 alpha (IL1a), IL1A (gene 3552); test: BSK_KF3CT_IL1a: BioMAP Diversity Plus: KF3CT Assay for Interleukin-1 alpha (IL1a) Biomarker Activity (AID 2283070); details: primary human keratinocytes with fibroblasts; actives raise or lower the signal
Procedure, shortened: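 Human keratinocyte plus foreskin fibroblast primary co-culture, sampled 24 h after chemical dosing. IL-1a measured by ELISA; responses fitted bidirectionally against DMSO baseline (negative control), so gain or loss of signal both count.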

[2] = read-out: TIMP metallopeptidase inhibitor 2 (TIMP2), TIMP2 (gene 7077); test: BSK_KF3CT_TIMP2: BioMAP Diversity Plus: KF3CT Assay for TIMP metallopeptidase inhibitor 2 (TIMP2) Biomarker Activity (AID 2283071); details: primary human keratinocytes with fibroblasts; actives raise or lower the signal
Procedure, shortened: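 Keratinocyte–fibroblast co-culture, 24 h exposure; TIMP-2 ELISA, DMSO-normalised bidirectional fit. Parallel SRB (0.1%, TCA-fixed, 560 nm) total-protein staining gauges cytotoxicity.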

[3] = read-out: Transforming growth factor beta 1 (TGFb1), TGFB1 (gene 7040); test: BSK_KF3CT_TGFb1: BioMAP Diversity Plus: KF3CT Assay for Transforming growth factor beta 1 (TGFb1) Biomarker Activity (AID 2283072); details: primary human keratinocytes with fibroblasts; actives raise or lower the signal
Procedure, shortened: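 Signal changes in either direction, relative to DMSO, define activity here. TGF-b1 is read by ELISA from a human keratinocyte-fibroblast co-culture 24 h post-dose.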

[4] = read-out: C-C motif chemokine 2 (Homo sapiens) (UniProt P13500); test: BSK_KF3CT_MCP1: BioMAP Diversity Plus: KF3CT Assay for Monocyte Chemoattractant Protein 1 (MCP1/CCL2) Biomarker Activity (AID 2283073); details: primary human keratinocytes with fibroblasts; actives raise or lower the signal
Procedure, shortened: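 Keratinocytes and foreskin fibroblasts were co-cultured, dosed with chemical, and sampled 24 h later. MCP-1 was quantified by ELISA, and the endpoint was analyzed with bidirectional fitting using DMSO as negative control.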

[5] = read-out: Matrix Metallopeptidase 9 (MMP9), MMP9 (gene 4318); test: BSK_KF3CT_MMP9: BioMAP Diversity Plus: KF3CT Assay for Matrix Metallopeptidase 9 (MMP9) Biomarker Activity (AID 2283074); details: primary human keratinocytes with fibroblasts; actives raise or lower the signal;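 on AC50: MMP9 protein level quantified by ELISA in the co-culture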
Procedure, shortened: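 Keratinocyte plus foreskin fibroblast human primary skin co-culture was dosed with chemical and MMP-9 was quantified by ELISA 24 h later. Bidirectional curve fitting used DMSO as negative control and activity baseline.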

[6] = read-out: urokinase plasminogen activator (uPA), PLAU (gene 5328); test: BSK_KF3CT_uPA: BioMAP Diversity Plus: KF3CT Assay for urokinase plasminogen activator (uPA) Biomarker Activity (AID 2283075); details: primary human keratinocytes with fibroblasts; actives raise or lower the signal
Procedure, shortened: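 Human keratinocyte plus foreskin fibroblast primary co-culture exposed to chemical for 24 h. uPA levels were quantified by ELISA, and activity was fitted bidirectionally against a DMSO negative-control baseline.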

[7] = read-out: E-selectin (Homo sapiens) (UniProt P16581); test: BSK_LPS_Eselectin: BioMAP Diversity Plus: LPS Assay for Eselectin Biomarker Activity (AID 2283077); details: primary human HUVEC with PBMC; actives raise or lower the signal
Procedure, shortened: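 Signal of E-selectin, detected by ELISA, served as the endpoint; cells were umbilical vein endothelium with PBMC, read 24 h after treatment. DMSO defined baseline, and both increases and decreases were fitted.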

[8] = read-out: Interleukin-8 (IL8), CXCL8 (gene 3576); test: BSK_LPS_IL8: BioMAP Diversity Plus: LPS Assay for Interleukin-8 (IL8) Biomarker Activity (AID 2283078); details: primary human HUVEC with PBMC; actives raise or lower the signal
Procedure, shortened: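 Endothelial cells and PBMC from human donors are co-cultured, treated with chemicals and LPS, then assayed for IL-8 by ELISA after 24 h. Parallel SRB staining (0.1% SRB after 10% TCA fixation, 560 nm) flags cytotoxicity.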

[9] = BSK_LPS_SRB: Viability Assessment in the BioMAP Diversity Plus: LPS Assay (AID 2283079); details: primary human HUVEC with PBMC;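 further: total protein by sulforhodamine B absorbance as a cytotoxicity measure; measured one day after compound addition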
Procedure, shortened: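 Overt cytotoxicity was gauged by sulforhodamine B total-protein staining in a primary human vascular endothelial and mononuclear cell co-culture 24 h post-dosing. Activity was fitted in both directions relative to DMSO.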

[10] = read-out: Interleukin-1 alpha (IL1a), IL1A (gene 3552); test: BSK_LPS_IL1a: BioMAP Diversity Plus: LPS Assay for Interleukin-1 alpha (IL1a) Biomarker Activity (AID 2283080); details: primary human HUVEC with PBMC; actives raise or lower the signal
Procedure, shortened: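 Measured: IL-1 alpha via ELISA at 24 h in LPS-activated human umbilical vein endothelium–PBMC co-culture. Baseline: DMSO, bidirectional fitting.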

[11] = read-out: Monocyte Chemoattractant Protein-1 (MCP1), CCL2 (gene 6347); test: BSK_LPS_MCP1: BioMAP Diversity Plus: LPS Assay for Monocyte Chemoattractant Protein-1 (MCP1) Biomarker Activity (AID 2283081); details: primary human HUVEC with PBMC; actives raise or lower the signal
Procedure, shortened: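 LPS-stimulated HUVEC/PBMC co-culture; chemical, 24 h; MCP-1 by ELISA; bidirectional fit vs DMSO; cytotoxicity via SRB (0.1% stain, 10% TCA fix, 560 nm) in parallel wells.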

[12] = BSK_LPS_PGE2: BioMAP Diversity Plus: LPS Assay for Prostaglandin E2 (PGE2) Biomarker Activity (AID 2283082); details: primary human HUVEC with PBMC; actives raise or lower the signal;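 on AC50: secreted prostaglandin E2 measured by ELISA in LPS-stimulated co-culture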
Procedure, shortened: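 Endpoint derived from bidirectional curve fitting versus DMSO of ELISA-measured PGE2 in LPS-stimulated human primary vascular co-culture (HUVEC with PBMC) harvested at 24 h.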

[13] = read-out: Macrophage colony-stimulating factor (MCSF), CSF1 (gene 1435); test: BSK_LPS_MCSF: BioMAP Diversity Plus: LPS Assay for Macrophage colony-stimulating factor (MCSF) Biomarker Activity (AID 2283083); details: primary human HUVEC with PBMC; actives raise or lower the signal
Procedure, shortened: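 Compound is added to a human vascular primary co-culture of umbilical vein endothelium and blood mononuclear cells. After 24 h, M-CSF is quantified by ELISA. Signal changes are fitted in both directions against DMSO.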

[14] = read-out: Tissue Factor, F3 (gene 2152); test: BSK_LPS_TissueFactor: BioMAP Diversity Plus: LPS Assay for Tissue Factor Biomarker Activity (AID 2283084); details: primary human HUVEC with PBMC; actives raise or lower the signal
Procedure, shortened: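 In this co-culture system of umbilical vein endothelium with PBMC, stimulated with LPS, cell-surface CD142 is detected by ELISA at 24 h. Endpoint values derive from bidirectional fitting, DMSO serving as baseline.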

[15] = read-out: Tumor necrosis factor (Homo sapiens) (UniProt P01375); test: BSK_LPS_TNFa: BioMAP Diversity Plus: LPS Assay for Tumour Necrosis Factor alpha (TNFa) Biomarker Activity (AID 2283085); details: primary human HUVEC with PBMC; actives raise or lower the signal;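 on AC50: TNFa protein level quantified by ELISA in the co-culture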
Procedure, shortened: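 Primary human vascular co-culture of HUVEC and PBMC; TNFa ELISA 24 h after treatment, analysed as increase or decrease relative to DMSO control.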

[16] = read-out: Vascular cell adhesion molecule 1 (VCAM1), VCAM1 (gene 7412); test: BSK_LPS_VCAM1: BioMAP Diversity Plus: LPS Assay for Vascular cell adhesion molecule 1 (VCAM1) Biomarker Activity (AID 2283086); details: primary human HUVEC with PBMC; actives raise or lower the signal
Procedure, shortened: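 Primary human vascular co-culture (umbilical vein endothelium plus PBMC) stimulated with LPS received chemical; 24 h later VCAM-1 was read by ELISA. Overt cytotoxicity was assessed by sulforhodamine B staining of parallel cultures at the same time point.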

CD38, CD38 (gene 952) = test: BSK_SAg_CD38: BioMAP Diversity Plus: SAg Assay for CD38 Biomarker Activity (AID 2283087); details: primary human HUVEC with PBMC; actives raise or lower the signal
Procedure, shortened: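 Fluorescence ELISA of cell-surface CD38 served as the read-out, with either increase or decrease fitted against DMSO controls. Cells were a human umbilical vein endothelium plus PBMC co-culture under SEB/TSST-1 stimulation, measured 24 h after dosing.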

CD40, CD40 (gene 958) [17] = test: BSK_SAg_CD40: BioMAP Diversity Plus: SAg Assay for CD40 Biomarker Activity (AID 2283088); details: primary human HUVEC with PBMC; actives raise or lower the signal
Procedure, shortened: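 Fluorescence ELISA read-out of CD40 from umbilical vein endothelium plus peripheral blood mononuclear cells, sampled 24 h after dosing. Values come from bidirectional curve fitting with DMSO as baseline.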

CD69, CD69 (gene 969) = test: BSK_SAg_CD69: BioMAP Diversity Plus: SAg Assay for CD69 Biomarker Activity (AID 2283089); details: primary human HUVEC with PBMC; actives raise or lower the signal;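 on AC50: cell surface CD69 protein quantified by ELISA with fluorescence detection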
Procedure, shortened: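 Values derive from bidirectional fitting relative to DMSO vehicle. Cells: umbilical vein endothelium plus peripheral blood mononuclear cells, treated 24 h before fluorescent ELISA for CD69.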

CD40, CD40 (gene 958) [18] = test: BSK_LPS_CD40: BioMAP Diversity Plus: LPS Assay for CD40 Biomarker Activity (AID 2283076); details: primary human HUVEC with PBMC; actives raise or lower the signal
Procedure, shortened: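 CD40 signal, measured by ELISA, is fitted in both directions relative to DMSO vehicle. The system is an LPS-driven human vascular primary co-culture of endothelial cells and PBMC, sampled 24 h after compound addition.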

Measured: AC50

Chain of E-selectin (Homo sapiens) (P16581 whole entry, looked up): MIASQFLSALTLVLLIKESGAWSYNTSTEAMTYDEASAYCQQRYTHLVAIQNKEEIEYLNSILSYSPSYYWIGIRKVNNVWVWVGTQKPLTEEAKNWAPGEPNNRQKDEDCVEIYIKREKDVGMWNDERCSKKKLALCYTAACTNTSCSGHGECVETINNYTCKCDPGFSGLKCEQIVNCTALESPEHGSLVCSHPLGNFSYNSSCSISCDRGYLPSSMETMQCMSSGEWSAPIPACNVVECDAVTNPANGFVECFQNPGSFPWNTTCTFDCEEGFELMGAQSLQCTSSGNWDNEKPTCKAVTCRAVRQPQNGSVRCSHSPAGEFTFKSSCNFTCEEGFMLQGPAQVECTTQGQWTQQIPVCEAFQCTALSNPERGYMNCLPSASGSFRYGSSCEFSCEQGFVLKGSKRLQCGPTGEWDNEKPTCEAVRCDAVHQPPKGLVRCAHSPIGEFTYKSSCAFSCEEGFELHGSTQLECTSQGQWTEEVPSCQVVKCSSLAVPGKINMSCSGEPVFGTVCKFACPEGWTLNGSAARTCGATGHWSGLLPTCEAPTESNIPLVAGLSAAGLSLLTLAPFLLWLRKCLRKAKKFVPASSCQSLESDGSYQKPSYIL
Chain of Tumor necrosis factor (Homo sapiens) (P01375 whole entry, looked up): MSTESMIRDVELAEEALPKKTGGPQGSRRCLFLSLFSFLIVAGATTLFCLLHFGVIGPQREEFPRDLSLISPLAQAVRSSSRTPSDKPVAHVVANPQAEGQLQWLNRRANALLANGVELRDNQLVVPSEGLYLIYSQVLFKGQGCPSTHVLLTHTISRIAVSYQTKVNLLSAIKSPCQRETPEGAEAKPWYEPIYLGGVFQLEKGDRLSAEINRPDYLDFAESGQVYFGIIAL

CN(C)C(=O)Nc1ccc(Cl)c(Cl)c1
inactive: [1] | [2] | [3] | [4] | [5] | [6] | [7] | [8] | [9] | [10] | [11] | [13] | [14] | [15] | [16] | CD38, CD38 (gene 952) | CD40, CD40 (gene 958) [17] | CD69, CD69 (gene 969)
active: [12] 7.82 µM

N[C@@H](Cc1cc(I)c(Oc2ccc(O)c(I)c2)c(I)c1)C(=O)O
active: [7] 13.6 µM | [14] 3.17 µM
inactive: [1] | [2] | [3] | [4] | [5] | [6] | [8] | [9] | [10] | [11] | [12] | [13] | [15] | [16] | CD38, CD38 (gene 952) | CD40, CD40 (gene 958) [17] | CD69, CD69 (gene 969)

O=C(O)C1(C(=O)Nc2ccc(Cl)cc2Cl)CC1
inactive: [1] | [2] | [3] | [4] | [5] | [6] | [7] | [8] | [9] | [10] | [11] | [13] | [14] | [15] | [16] | CD40, CD40 (gene 958) [17]
active: [12] 7.72 µM | CD38, CD38 (gene 952) 5.3 µM | CD69, CD69 (gene 969) 9.21 µM

COc1c(Cl)ccc(Cl)c1C(=O)O
inactive: [1] | [2] | [3] | [5] | [6] | CD40, CD40 (gene 958) [18] | [7] | [8] | [9] | [10] | [11] | [12] | [13] | [14] | [15] | [16] | CD38, CD38 (gene 952) | CD40, CD40 (gene 958) [17] | CD69, CD69 (gene 969)

O=C(Nc1ccc([N+](=O)[O-])cc1Cl)c1cc(Cl)ccc1O
inactive: [3] | [7] | [14]
active: [1] 0.735 µM | [2] 0.436 µM | [4] 0.148 µM | [5] 0.313 µM | [6] 0.266 µM | [8] 0.47 µM | [9] 0.445 µM | [10] 0.109 µM | [12] 0.178 µM | [13] 0.148 µM | [15] 0.583 µM | [16] 0.175 µM | CD38, CD38 (gene 952) 0.148 µM | CD40, CD40 (gene 958) [17] 0.17 µM | CD69, CD69 (gene 969) 0.335 µM
